DAX1 inh-1: NR0B1 (DAX1) inhibition; P51843; 0.99% of 340,000 active; AID 504766; HEK293 Gal4-DAX1 luciferase reporter, luminescence; inhibition, % at 6.75 µM;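 active means inhibition above the mean over all tested compounds plus 3 SD, cut at about 4.2% in these data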;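 further: inhibition shows as a rise in luminescence from relieved DAX1 repression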
Target sequence (P51843 207-470 limits assumed): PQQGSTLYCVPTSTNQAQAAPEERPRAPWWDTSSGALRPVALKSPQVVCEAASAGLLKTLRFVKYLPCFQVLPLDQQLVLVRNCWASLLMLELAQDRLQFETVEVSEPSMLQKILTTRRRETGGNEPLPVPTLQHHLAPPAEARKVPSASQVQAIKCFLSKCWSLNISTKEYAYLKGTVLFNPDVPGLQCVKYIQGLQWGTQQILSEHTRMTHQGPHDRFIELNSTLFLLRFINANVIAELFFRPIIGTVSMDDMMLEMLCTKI
SMARCA2 act: increases SMARCA2 function in MMTV reporter cells; MG213 cells, MMTV-luciferase reporter, dexamethasone, overnight; AID 652017; activation, % at 9.1 µM; 1% of 370,000 active; in the data active means activation above about 7.8%
DAX1 inh-2: blocks DAX1 repression of SF-1 activated StAR promoter | HEK293T StAR-luciferase reporter, SF-1/DAX-1 repression relief | inhibition, % at 6.8 µM | 1.1% of 370,000 active;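 active means inhibition above the mean over all tested compounds plus 3 SD, cut at about 3.6% in these data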;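 further: higher inhibition means more luminescence from relief of DAX-1 repression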
ssDAF12 agonist: activators of S. stercoralis DAF-12 nuclear receptor | HEK293 ssDAF-12/GRIP1 lit1-tk-luc reporter, luminescence; % of 3 µM dafachronic acid response | activation, % at 6.8 µM | 1% of 370,000 active | AID 652126;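 active means activation above the mean over all tested compounds plus 3 SD, cut at about 0.9% in these data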
hgDAF12 agonist: hgDAF-12 agonism, primary luciferase screen. HEK293 GAL4-hgDAF12 UAS-luciferase reporter, agonist luminescence; normalized to butyrate control. activation, % at 6.8 µM. 1.8% of 370,000 active. AID 687014;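 active means activation above a cutoff set at the mean of all screened compounds plus 3 SD, cut at about 10% in these data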
hcDAF12 agonist: activates DAF-12 receptor from parasite H. contortus | 1.4% of 370,000 active | activation, % at 6.8 µM | HEK293 hcDAF-12 lit1-tk-luc reporter, luminescence; 0% DMSO, 100% Δ7-dafachronic acid | AID 652067;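 active means activation above the mean of all tested compounds plus 3 SD, cut at about 5.5% in these data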
SMARCA2 act conf: SMARCA2 activation, confirmation screen. MG213 cells, MMTV-luciferase with dexamethasone, luminescence, overnight; MG213 cells expressing E1A, Rb sequestered; DMSO wells 0%, reference activator 100%. activation, % at 9.1 µM. AID 652260. shares compounds with SMARCA2 act. 30% of 3,500 active;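 active means activation above its plate's cutoff, the mean activation of tested wells plus 3 SD, cut at about 7.9% in these data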
VP16 Luc act: counter-screen for SMARCA2 activators: GAL4-VP16 luciferase reporter activation; shares compounds with SMARCA2 act; HEK293 GAL4-VP16 pG5luc reporter, luciferase luminescence; scaled: DMSO wells 0%, SAHA wells 100%; activation, % at 9.1 µM; 41% of 3,500 active; AID 686939;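 active means activation above the solvent-only control well mean plus 3 SD, averaged across control plates, cut at about 5.2% in these data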
LXRb hcDAF ctr: LXR-beta agonism as hcDAF-12 counter-screen | shares compounds with hcDAF12 agonist | HEK293 Gal4-LXR tk-luc reporter, luminescence, 24 h; normalized: DMSO 0%, positive control 100% | activation, % at 6.8 µM | 3,400 tested, under 10 active | AID 743027;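 active means mean percent activation of the reporter above a cutoff set as the average over tested compounds plus their standard deviation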
Target sequence (P55055 whole entry, looked up, the tested form may be a part): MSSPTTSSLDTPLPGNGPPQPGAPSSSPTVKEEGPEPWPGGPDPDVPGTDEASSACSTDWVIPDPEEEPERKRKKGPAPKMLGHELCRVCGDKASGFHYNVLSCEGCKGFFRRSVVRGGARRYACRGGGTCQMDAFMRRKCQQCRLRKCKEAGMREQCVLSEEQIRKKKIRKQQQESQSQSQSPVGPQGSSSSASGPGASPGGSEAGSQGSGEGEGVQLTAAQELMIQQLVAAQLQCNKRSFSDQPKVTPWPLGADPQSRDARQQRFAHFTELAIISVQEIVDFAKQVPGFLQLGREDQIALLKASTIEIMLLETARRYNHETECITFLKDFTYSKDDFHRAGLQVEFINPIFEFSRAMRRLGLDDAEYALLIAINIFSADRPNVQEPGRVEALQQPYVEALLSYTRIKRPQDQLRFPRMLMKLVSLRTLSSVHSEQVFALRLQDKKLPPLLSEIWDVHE
hcDAF12 ag: confirmation of H. contortus DAF-12 agonists; shares compounds with hcDAF12 agonist; HEK293 hcDAF-12 lit1-tk-luc reporter, luminescence; % of Δ7-dafachronic acid response; activation, % at 6.8 µM; 61% of 3,400 active; AID 743032;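 active means mean activation across triplicate tests above the threshold derived from the earlier primary screen, cut at about 5.5% in these data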
hgDAF12 ag: hgDAF-12 agonism, confirmation assay; shares compounds with hgDAF12 agonist; HEK293 GAL4-hgDAF12 luciferase reporter, agonist mode; percent of butyrate response; activation, % at 6.8 µM; 80% of 3,300 active; AID 743050;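 active means mean activation over triplicate wells above the hit cutoff derived from the earlier primary screen, cut at about 11% in these data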
LXR ag 2: activates human LXR-beta, counter-screen for DAF-12 agonists; 3,300 tested, under 10 active; AID 743051; HEK293 Gal4-LXR luciferase reporter, 24 h; shares compounds with hgDAF12 agonist; activation, % at 6.8 µM;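 active means mean activation of the triplicate above a set limit carried over from the primary screen, none filed active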
Each line names hits and unclear results; the compound was inactive in the other large screens (follow-up assays come after a bar, where shown). Only some compounds are listed: those with a hit (about 4.8% of all), similar ones and a draw of the others.

CCOc1ccc(OCc2cccc(C(=O)N/N=C/c3cccnc3)c2)cc1	SMARCA2 act 8.5, DAX1 inh-2 3.7, hgDAF12 agonist 15 | SMARCA2 act conf 13 | VP16 Luc act 21 | hgDAF12 ag 19 | LXR ag 2 inactive
CCC(=O)Nc1ccc(Br)cn1	none
CC(C)(C)N1CC(C(=O)Nc2ccc(S(N)(=O)=O)cc2)CC1=O (stereo not given)	none
C/C(=N/NC(=O)c1ccco1)c1cccnc1	SMARCA2 act 8.3 | SMARCA2 act conf inactive | VP16 Luc act inactive
Cc1ccc(S(=O)(=O)N(C)CC(=O)NCCCc2ccccc2)cc1	none
CN1/C(=C\C(=O)c2cccnc2)Sc2ccccc21	SMARCA2 act 13, hgDAF12 agonist 18 | SMARCA2 act conf inactive | VP16 Luc act 9.1 | hgDAF12 ag 11 | LXR ag 2 inactive
Cc1ccc(-n2nc3c(Cl)nnc(C)c3c2C)cc1	none
Cc1ccsc1CN(C)C(=O)c1ccc(Oc2ccccc2)cc1	none
Cc1ccc(-c2cnc3ccccc3n2)cc1C	SMARCA2 act 8.2, ssDAF12 agonist 1.5, hgDAF12 agonist 14, hcDAF12 agonist 14 | SMARCA2 act conf inactive | VP16 Luc act 9.4 | LXRb hcDAF ctr inactive | hcDAF12 ag 16 | hgDAF12 ag 20 | LXR ag 2 inactive
CN(C)CCCNC(=O)c1cc(C(=O)Cc2ccccc2)c[nH]1	none
CSc1ncnc2ncn(C)c12	none
COc1ccc(-c2cc(C(=O)c3c(N)n(C)c(=O)n(C)c3=O)c3ccccc3n2)cc1	SMARCA2 act 8.2, ssDAF12 agonist 1.7, hgDAF12 agonist 14 | SMARCA2 act conf 8.8 | VP16 Luc act 7.3 | hgDAF12 ag 10 | LXR ag 2 inactive
C#CCn1c2ccccc2c2nc3ccccc3nc21	SMARCA2 act 9.3, hcDAF12 agonist 7.1 | SMARCA2 act conf inactive | VP16 Luc act inactive | LXRb hcDAF ctr inactive | hcDAF12 ag inactive
CCN1CCN(C(=O)CCc2nnc(CCc3c[nH]c4ccccc34)o2)[C@@H](C)C1=O	none
CN(C)/C=N/c1nc2ccc3c(c2s1)CCCC3	SMARCA2 act 15, hgDAF12 agonist 11, hcDAF12 agonist 6.7 | SMARCA2 act conf 18 | VP16 Luc act 13 | LXRb hcDAF ctr inactive | hcDAF12 ag 6.4
COc1cccc(-c2nc(N3CCN(C)CC3)c3ccccc3n2)c1O	SMARCA2 act 18.7, hcDAF12 agonist 7.8 | SMARCA2 act conf 18.9 | VP16 Luc act inactive | LXRb hcDAF ctr inactive | hcDAF12 ag inactive
COc1ccc(OCc2cccc(C(=O)NN)c2)cc1	SMARCA2 act 13, DAX1 inh-2 3.9, hgDAF12 agonist 18 | SMARCA2 act conf 9.4 | VP16 Luc act 16 | hgDAF12 ag 21 | LXR ag 2 inactive
Cc1ccc(-c2nc(C#N)c(NCC3CCCO3)o2)cc1 (stereo not given)	none
O=C(Nc1nc(-c2nc3ccccc3s2)cs1)c1ccco1	SMARCA2 act 12, DAX1 inh-2 4.5, hgDAF12 agonist 19 | SMARCA2 act conf 9.5 | VP16 Luc act 8.3 | hgDAF12 ag inactive | LXR ag 2 inactive
Cc1cccc(NC(=O)CSc2nc3sc(C)cc3c(=O)n2C)c1	none
CC(C)CCNC(=O)CN(C(=O)Cn1nnc(-c2ccccc2F)n1)c1cccc2c1CCCC2	none
Oc1c(N=Nc2ccc(F)cc2)ccc2ccccc12	SMARCA2 act 10.8, hcDAF12 agonist 7.4 | SMARCA2 act conf inactive | VP16 Luc act 8.6 | LXRb hcDAF ctr inactive | hcDAF12 ag 12.3
CNc1ccccc(-c2ccc3ccccc3n2)c1=O	SMARCA2 act 15, hcDAF12 agonist 7.0 | SMARCA2 act conf inactive | VP16 Luc act 5.2 | LXRb hcDAF ctr inactive | hcDAF12 ag 7.2
Cc1cccc(C)c1N=C1NN=C(c2ccccc2F)CS1	none
CCCCN(C=O)c1c(CC)nc2c(OCc3ccc(Cl)cc3Cl)cccn12	none (no result: DAX1 inh-1)
FC(F)(F)c1ccccc1Cc1c(-c2cccc(Cl)c2)nc2c3ccccc3ccn12	SMARCA2 act 8.2, ssDAF12 agonist 1.6, hcDAF12 agonist 8.3 (no result: DAX1 inh-1) | SMARCA2 act conf inactive | VP16 Luc act inactive | LXRb hcDAF ctr inactive | hcDAF12 ag inactive
COC(=O)C1=C(N)Oc2cc(C)[nH]c(=O)c2C1c1ccncc1 (stereo not given)	none
Cc1ccc(-c2nc(-c3cccnc3)no2)c(C)c1	SMARCA2 act 9.2 | SMARCA2 act conf 19 | VP16 Luc act 13
CSc1ncc(Cl)c(C(=O)Nc2cccc3ccccc23)n1	none
CCOC(=O)c1cc(-c2ccc3c(c2)OCCO3)nc2c1c(C)nn2CCC#N	none
CC(=O)OC(C(=O)Nc1nccs1)c1ccccc1 (stereo not given)	none
CS(=O)(=O)c1ccc2nc(NC(=O)c3ccco3)sc2c1	SMARCA2 act 9.9, hgDAF12 agonist 15 | SMARCA2 act conf 11 | VP16 Luc act 12 | hgDAF12 ag 14 | LXR ag 2 inactive
O=C(Nc1nc2c(F)cc(F)cc2s1)c1ccccn1	SMARCA2 act 11.4, hgDAF12 agonist 12.6, hcDAF12 agonist 7.0 | SMARCA2 act conf inactive | VP16 Luc act 19.6 | LXRb hcDAF ctr inactive | hcDAF12 ag inactive
Cc1cc(C)c2c(N)c3cccc(C)c3nc2n1	SMARCA2 act 28, ssDAF12 agonist 1.7, hcDAF12 agonist 10 | SMARCA2 act conf 347 | VP16 Luc act 6.1 | LXRb hcDAF ctr inactive | hcDAF12 ag 31
CC(C)(C)CSc1nnc(-c2cccnc2)n1Cc1ccccc1	none (no result: DAX1 inh-1)
